The record followed here is PubChem BioAssay.

Assay [1] can be described thus: stimulators of nuclear beta-catenin in C2C12, primary screen, imaging, WNT3A-conditioned medium, mouse C2C12, NPC library (AID 1117326; in the data active means nuclear beta-catenin stimulation mostly above about 4.2%, no sharp cut-off; inactive means mostly below about 10%). Conditions: stronger effect = higher value.
The nature of assay [2]: stimulators of insulin release from INS-1E, primary screen, cell-based, 5 mM glucose, NPC library (AID 1117329;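 active means compound raises insulin release from rat beta cells at 5 mM glucose, no numeric limit stated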). To be noted: rat INS-1E insulin secretion, at 10 µM, stronger effect = higher value.
Assay [3] can be described thus: growth inhibition of GSK3B-pretreated HCT116 cells – cell-based, CellTiter-Glo, 0.2 to 20 µM (AID 1117336;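 active means compounds lowering colon cancer cell viability after pretreatment blocking the GSK3B kinase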). To be noted: HCT116 viability after GSK3B inhibitor, at 20 µM, stronger effect = higher value. On the technique in general: In ATP-based viability assays light output follows the ATP content of the culture.
Assay [4] in a line: inhibition of endothelial tube formation, primary screen, imaging, VEGF stimulated, CD31 staining, tube area, NPC library (AID 1117340;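 active means compound that reduces growth-factor-driven endothelial tube area in a mixed cell culture, no cutoff stated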). Conditions: VEGF-stimulated ADSC/ECFC co-culture, at 10 µM, stronger effect = higher value.
A short description of assay [5]: glucagon-like peptide 1 release enhancers, primary assay, NCI-H716 cell line, NPC library (AID 1117341;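 active means compound raises GLP1 secretion from the human gut endocrine cells, with no numeric limit stated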). To be noted: NCI-H716 cells, at 10 µM, stronger effect = higher value.
Assay [6] is described as follows: HCT116 colon cancer cell growth inhibition, primary screen, CellTiter-Glo luminescence, NPC library (AID 1117342;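 active means compounds that lower survival of HCT116 colon cancer cells in the luminescence readout, no numeric limit stated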). Conditions: at 20 µM (top of the series).
The nature of assay [7]: CellTiter-Glo luminescent readout of SW480 viability loss, NPC library primary (AID 1117343;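 active means compounds that lower viability of the colon cancer cells in the luminescence readout, with no numeric limit stated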). To be noted: CellTiter-Glo luminescence; at 20 µM (top of the series).
Assay [8] in a line: decreased DLD-1 cellular survival, CellTiter-Glo luminescent readout, NPC compound collection, primary HTS (AID 1117346;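 active means compounds that lower survival of DLD-1 colon cancer cells in the luminescence readout, no cutoff given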). To be noted: DLD-1 viability, CellTiter-Glo luminescence; at 20 µM (top of the series).
Assay [9] addresses 6-phosphogluconate dehydrogenase, decarboxylating (Homo sapiens) (UniProt P52209). The assay can be described thus: 6PGD enzyme inhibitors, primary screen, biochemical, human, recombinant enzyme, NADPH absorbance (AID 1159550;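 active means at least 20% inhibition of 6-phosphogluconate dehydrogenase activity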). Conditions: recombinant 6PGD, NADPH absorbance 341 nm; at 10 µM; stronger effect = higher value.
Assay [10] is described as follows: differential killing of epithelial or mesenchymal cells, primary screen, imaging, PC-3E GFP, TEM4-18 mCherry, co-culture (AID 1345086;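 active means compounds killing one labelled cell type while sparing the other, by normalised counts and ratio limits, not self-fluorescent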;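 on all read-outs here: cells exposed to compound for 72 h before imaging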;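 on red/green cell ratio (normalised): normalised mesenchymal count divided by normalised epithelial count so high means epithelial killing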). Conditions: imaging cell counts, at 1 µM; for red/green cell ratio (normalised): actives lie on both sides, counts scaled to control wells, 1 = unselective.
Assay [11] in a line: survival rescue of mitochondrial mutant cells in low glucose, primary screen, MELAS cybrids, Rieske KO mouse fibroblasts, CellTiter-Glo (AID 1508586;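 active means mean z-score across replicates of 1.96 or higher in either the MELAS or the Rieske mutant cell line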;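 further: z relative to plate mean and SD of compound and empty wells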).
The target in assay [12] is NAD(+) hydrolase SARM1 (Homo sapiens) (UniProt Q6SZW1). The assay is described as follows: SARM1 TIR NADase inhibitors, cell lysate, NAD-Glo luminescence (AID 1508614;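 active means compound whose remaining NAD level is above about 45 nM, limit read from the data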). To be noted: SAM-TIR HEK293T lysate NADase, at 1 µM, stronger effect = higher value.
NAD(+) hydrolase SARM1 (Homo sapiens), sequence (Q6SZW1 whole entry, looked up, the tested form may be a part): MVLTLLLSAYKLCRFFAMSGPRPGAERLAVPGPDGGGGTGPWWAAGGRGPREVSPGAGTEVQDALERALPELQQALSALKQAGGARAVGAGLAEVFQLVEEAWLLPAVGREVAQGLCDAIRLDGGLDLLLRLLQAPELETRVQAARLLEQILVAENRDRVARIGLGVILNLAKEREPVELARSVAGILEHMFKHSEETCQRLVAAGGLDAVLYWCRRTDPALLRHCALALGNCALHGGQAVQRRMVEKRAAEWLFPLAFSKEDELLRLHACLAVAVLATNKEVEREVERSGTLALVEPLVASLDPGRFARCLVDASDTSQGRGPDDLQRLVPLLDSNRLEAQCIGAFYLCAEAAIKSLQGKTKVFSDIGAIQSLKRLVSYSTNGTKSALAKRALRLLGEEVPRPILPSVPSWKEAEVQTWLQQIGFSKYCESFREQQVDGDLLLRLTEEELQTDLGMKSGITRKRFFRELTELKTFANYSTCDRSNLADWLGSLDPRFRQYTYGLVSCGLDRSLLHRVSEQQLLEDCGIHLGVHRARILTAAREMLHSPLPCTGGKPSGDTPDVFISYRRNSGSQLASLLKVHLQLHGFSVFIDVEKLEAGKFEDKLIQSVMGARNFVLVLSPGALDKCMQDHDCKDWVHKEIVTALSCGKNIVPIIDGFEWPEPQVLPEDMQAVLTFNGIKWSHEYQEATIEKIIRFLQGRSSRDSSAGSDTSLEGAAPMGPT
Assay [13] deals with Mitogen-activated protein kinase 7 (Homo sapiens) (UniProt Q13164). The assay can be described thus: ERK5 transactivation activators in reporter cells, primary screen, cell-based, HTS (AID 1508626;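 active means luciferase signal above three times the same-plate solvent-only control wells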;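 further: luciferase driven by Gal4-ERK5 fusion binding five Gal4 sites before minimal TATA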). Conditions: HeLa Gal4-ERK5 transactivation, 18 h, at 5 µM, stronger effect = higher value.
Mitogen-activated protein kinase 7 (Homo sapiens), sequence (Q13164 whole entry, looked up, the tested form may be a part): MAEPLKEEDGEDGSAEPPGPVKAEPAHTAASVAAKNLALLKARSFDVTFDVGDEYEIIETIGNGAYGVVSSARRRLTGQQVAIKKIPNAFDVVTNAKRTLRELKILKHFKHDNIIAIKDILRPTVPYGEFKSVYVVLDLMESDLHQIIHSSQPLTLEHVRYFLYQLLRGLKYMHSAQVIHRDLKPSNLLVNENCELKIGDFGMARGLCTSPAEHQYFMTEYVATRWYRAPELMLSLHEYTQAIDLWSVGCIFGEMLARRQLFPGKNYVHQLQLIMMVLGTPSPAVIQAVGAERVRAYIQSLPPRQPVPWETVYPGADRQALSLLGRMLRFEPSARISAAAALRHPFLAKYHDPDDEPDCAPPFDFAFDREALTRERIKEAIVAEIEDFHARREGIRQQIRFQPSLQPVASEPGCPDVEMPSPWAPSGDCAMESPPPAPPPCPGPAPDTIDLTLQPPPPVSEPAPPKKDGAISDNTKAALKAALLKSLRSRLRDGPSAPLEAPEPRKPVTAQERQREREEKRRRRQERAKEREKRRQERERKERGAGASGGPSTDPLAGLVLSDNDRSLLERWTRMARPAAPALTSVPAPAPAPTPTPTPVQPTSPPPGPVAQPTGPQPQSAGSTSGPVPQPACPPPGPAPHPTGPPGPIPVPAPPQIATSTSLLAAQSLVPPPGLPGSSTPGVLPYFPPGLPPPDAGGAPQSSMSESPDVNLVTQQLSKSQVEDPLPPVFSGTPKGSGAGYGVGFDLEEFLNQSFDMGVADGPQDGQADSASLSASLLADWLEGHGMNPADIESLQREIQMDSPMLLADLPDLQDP
Assay [14] has as its system F380Y. The assay can be described thus: modulators of BK channel variants, profiling panel, selectivity assay, cell-based, U2OS BacMam, thallium flux, beta subunits (AID 1259406).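 Further: initial slope of Thallos dye fluorescence rise after thallium is added; log ratio against the mean of 0.3% DMSO vehicle wells on the same plate.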 Conditions: at 30 µM.
Assay [15] concerns F380Y/beta2Delta. The description is as above. Conditions: at 30 µM.
Assay [16] addresses Calcium-activated potassium channel subunit alpha-1 (Homo sapiens) + Leucine-rich repeat-containing protein 26 (Homo sapiens) (UniProt Q12791+Q2I0M4). The description is as above. Conditions: F380Y/Slo1WT/gamma1, at 30 µM.
Assay [17] relates to R275C. Described as above. To be noted: at 30 µM.
Assay [18] has as its system R275C/beta1. The assay is described as above. To be noted: at 30 µM.
Assay [19] relates to R275C/beta2Delta. The description is as above. To be noted: at 30 µM.
The nature of assay [20]: sensitizers of A549 cells to miR-34 induction, primary screen, imaging, A549 dox-inducible miR-34, nuclei and caspase counts (AID 1347080;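 active means compounds whose cell count with miR-34 switched on is under 0.7 times the count with it off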). Conditions: A549 miR-34 inducible, Hoechst nuclei count, 48 h; stronger effect = lower value; cell number ratio, induced over uninduced.
Where [21] appears, read: measured here: epithelial PC-3E GFP cell survival.
Setting [22] is: measured here: mesenchymal TEM4-18 mCherry cell survival.
Setting [23] is: MELAS cybrid survival, CellTiter-Glo 48 h, stronger effect = higher value.
The mark [24] stands for this setting: Rieske KO mouse fibroblast survival, CellTiter-Glo 72 h.

Each structure is given as a SMILES string. Several values for one entry are separate records, joined by “and”; a condition that tells them apart may be missing. Identical values can stand only once. Activity calls are given as the source filed them.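 How the source made its calls, unless noted: active means thallium flux through the channel raised or lowered by more than 3 SD from vehicle-only wells, actives on both sides; inactive means the rest.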

Calcium-activated potassium channel subunit alpha-1 (Homo sapiens) + Leucine-rich repeat-containing protein 26 (Homo sapiens), sequence (Q2I0M4 whole entry, looked up, one chain of several): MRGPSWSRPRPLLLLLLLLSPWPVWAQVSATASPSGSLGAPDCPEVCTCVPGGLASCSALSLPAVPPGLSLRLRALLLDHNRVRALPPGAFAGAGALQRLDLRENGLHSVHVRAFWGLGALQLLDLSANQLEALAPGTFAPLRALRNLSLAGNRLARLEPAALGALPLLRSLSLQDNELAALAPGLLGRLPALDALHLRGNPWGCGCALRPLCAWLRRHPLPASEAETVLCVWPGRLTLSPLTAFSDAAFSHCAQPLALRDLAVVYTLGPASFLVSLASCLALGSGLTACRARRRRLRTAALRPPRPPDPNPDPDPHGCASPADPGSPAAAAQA
6-phosphogluconate dehydrogenase, decarboxylating (Homo sapiens), sequence (P52209 whole entry, looked up): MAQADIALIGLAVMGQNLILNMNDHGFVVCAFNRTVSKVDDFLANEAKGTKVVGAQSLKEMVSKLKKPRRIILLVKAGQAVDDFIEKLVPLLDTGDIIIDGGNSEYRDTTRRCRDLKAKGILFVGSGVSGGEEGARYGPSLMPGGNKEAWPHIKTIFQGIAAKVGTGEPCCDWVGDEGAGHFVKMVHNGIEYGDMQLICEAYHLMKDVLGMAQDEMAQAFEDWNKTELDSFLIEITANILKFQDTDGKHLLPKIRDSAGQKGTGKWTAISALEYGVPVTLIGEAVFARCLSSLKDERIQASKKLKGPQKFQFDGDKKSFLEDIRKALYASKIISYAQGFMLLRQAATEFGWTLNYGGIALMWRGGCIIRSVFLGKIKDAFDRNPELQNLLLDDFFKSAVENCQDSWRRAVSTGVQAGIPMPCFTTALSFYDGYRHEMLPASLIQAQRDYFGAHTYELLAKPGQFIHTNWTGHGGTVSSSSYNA

In the case of `Cc1ccc(S(=O)(=O)NC(=O)NN2CCCCCC2)cc1`, the nuclear beta-catenin stimulation in assay [1] (at 10 µM) is 0.5% (inactive); in assay [1] (stimulation, at 2 µM), -0.9%. Moreover, in assay [2], the insulin secretion stimulation was 60.9% (active). In assay [3], the viability decrease is -7% (inactive). Moreover, the tube area decrease in assay [4] was -13.2% (inactive). In addition, the GLP1 secretion stimulation in [5] is 1.4% (inactive). In addition, the inhibition of viability in assay [6] is -14.9% (inactive). Besides, the viability decrease (inhibition) in assay [7] was -1.7% (inactive); in [8] it was 4.8% (inactive). In addition, the inhibition in assay [9] was 16.2% (inactive). Further, in assay [10], the red/green cell ratio (normalised) is 1.04 (inactive). The normalised cell number in assay [10] (setting [21]) came out at 1.09; in assay [10] (setting [22]), 1.13. In addition, the z-score in assay [11] (setting [23]) was -0.943 (inactive) and -0.476 (inactive); in assay [11] (setting [24]), -0.174 and -0.295. Moreover, in assay [12], the remaining NAD was 10 nM (inactive). The luciferase signal in assay [13] is 144 AU (inactive). The log fold change Tl+ flux in [14] is -0.0421 (inactive); in assay [15], -0.0238 (inactive); in assay [16] it was 0.0367 (inactive); in [17], -0.0622 (inactive); in assay [18], -0.00502 (inactive); in [19] it was -0.0116 (inactive).
Regarding `CC(=O)Nc1nnc(S(N)(=O)=O)s1`, the nuclear beta-catenin stimulation in assay [1] (at 10 µM) is 0.1% (inactive); in assay [1] (stimulation, at 2 µM), -0.2%. Moreover, in [2], the insulin secretion stimulation was -1.1% (inactive). Further, the viability decrease in assay [3] is -1.8% (inactive). Also, in assay [4], the tube area decrease is -16.7% (inactive). Besides, in assay [5], the GLP1 secretion stimulation was 1.4% (inactive). The inhibition of viability in assay [6] is 1.7% (inactive). In addition, the viability decrease (inhibition) was 31.5% (inactive) in assay [7] and 6.2% (inactive) in [8]. Also, the inhibition in assay [9] was -4.83% (inactive). In addition, in [10], the red/green cell ratio (normalised) is 1.26 (inactive). Moreover, the normalised cell number in assay [10] (setting [21]) came out at 0.92; in [10] (setting [22]), 1.17. The figures for the z-score in assay [11] (setting [23]) and in assay [11] (setting [24]) were -0.627 (inactive) and 0.11, respectively. Also, the remaining NAD in [12] is 10 nM (inactive). For the same molecule, in assay [13], the luciferase signal is 44 AU (inactive). Further, the log fold change Tl+ flux in assay [14] is 0.0439 (inactive); in [15], 0.0368 (inactive); in [16], -0.0199 (inactive); in [17], 0.0184 (inactive); in [18], -0.00169 (inactive); in assay [19] it was 0.0403 (inactive).
On to `CC(C)NCC(O)c1cc(O)cc(O)c1` (stereo not given), for which the nuclear beta-catenin stimulation in assay [1] (at 10 µM) is 1.6% (inactive); in [1] (stimulation, at 2 µM), 0.9%. Moreover, in [2], the insulin secretion stimulation was 1.2% (inactive). For the same molecule, in [3], the viability decrease is 6% (inactive). Also, the tube area decrease in [4] was 3.6% (inactive). Also, the GLP1 secretion stimulation in assay [5] is 2.2% (inactive). Moreover, the inhibition of viability in assay [6] is -11.2% (inactive). Further, the viability decrease (inhibition) in assay [7] is -1.6% (inactive); in assay [8] it was -9.9% (inactive). Besides, the inhibition in [9] is -6.42% (inactive). Further, the red/green cell ratio (normalised) in [10] is 1.18 (inactive). The values for the normalised cell number in assay [10] (setting [21]) and in assay [10] (setting [22]) were 1.02 and 1.2, respectively. Also, in [20], the fold change was 1.13 (inactive) and 0.914 (inactive) and 0.836 (inactive). In addition, the z-score in [11] (setting [23]) was 0.509 (inactive); in [11] (setting [24]), 0.459. In assay [12], the remaining NAD was 10 nM (inactive). Further, the luciferase signal in assay [13] was 92 AU (inactive). The log fold change Tl+ flux in [14] was -0.0466 (inactive); in assay [15], 0.0418 (inactive); in assay [16], 0.0135 (inactive); in [17] it was 0.0473 (inactive); in [18], -0.038 (inactive); in [19], 0.0259 (inactive).

What is called inhibition is the drop in the measured response relative to a control, in per cent.
